This is part of a sample that, as a whole, favours compounds with a hit. Of some 79,000 tested, about 15% had one in any assay. Values without a mark were called inactive. Active and inactive are the calls of the source. Cut-off read from the data, not from the text of the source: active = growth inhibition above about 70%; inactive = the rest.

Experimental findings from PubChem BioAssay (NCI) are described below.

A short description of test [1]: NCI Yeast Anticancer Drug Screen. Data for the rad50 strain (AID 155).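 Note: 0% = growth of vehicle-only cultures of the same strain.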 As to conditions: S. cerevisiae rad50 strain growth inhibition, hits give high values. A digest of the protocol: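 Growth of the mutant yeast was measured after compound exposure and referenced to vehicle-treated cultures.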
The nature of test [2]: NCI Yeast Anticancer Drug Screen. Data for the mec2-1 strain (AID 157). As to conditions: S. cerevisiae mec2-1 strain, hits give high values. A digest of the protocol: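 Each compound was tested on mec2-1 yeast, a strain altered in DNA damage repair or cell cycle control. Growth inhibition is reported relative to vehicle.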
Test [3] is described as follows: NCI Yeast Anticancer Drug Screen. Data for the sgs1 mgt1 strain (AID 161).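 Note: 0% = growth of cultures given vehicle only.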 As to conditions: S. cerevisiae sgs1 mgt1 strain, hits give high values. An outline of the steps: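 Inhibition of yeast growth, normalised to vehicle-treated controls, is reported for a strain bearing genetic alterations in DNA damage repair.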
Test [4] can be described thus: NCI Yeast Anticancer Drug Screen. Data for the cln2 rad14 strain (AID 165).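 Note: 0% = growth equal to vehicle treated cultures.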 Particulars: S. cerevisiae cln2 rad14 strain, hits give high values. An outline of the steps:
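Test compounds were added to cln2 rad14 yeast cultures; inhibition of growth was then determined by comparison with vehicle treatment.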

Test [5] is described as follows: NCI Yeast Anticancer Drug Screen. Data for the bub3 strain (AID 167). Particulars: S. cerevisiae bub3 mutant strain, hits give high values. A digest of the protocol:
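Whole-cell yeast assay. The mutant strain was incubated with compounds, and growth inhibition was determined by comparison with vehicle-treated cells.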

A short description of test [6]: NCI Yeast Anticancer Drug Screen. Data for the mlh1 rad18 strain (AID 175). Particulars: S. cerevisiae mlh1 rad18 strain growth inhibition, hits give high values. A digest of the protocol:
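Inhibition values reflect reduced growth of mutant yeast versus vehicle-treated controls following compound exposure; the mutations affect DNA damage repair.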

Setting [7] is: at 5.0 µM (retest, dose inferred, filed as 0.5).
[8] abbreviates: at 50.0 µM (retest, dose inferred, filed as 5.0).

Take `Nc1nc(=Nc2ccccc2)ss1`: the growth inhibition is -12% in test [1] (setting [7]); 99% (active) in test [1] (setting [8]); 84.8% (active) in test [1] (at 50.0 µM); 6% in test [2] (setting [7]); 100% (active) in test [2] (setting [8]); 71.1% (active) in test [2] (at 50.0 µM). For the same compound, the growth inhibition in test [3] (setting [7]) is 0%; in test [3] (setting [8]), 99% (active); in test [3] (at 50.0 µM) it was 86.5% (active); in test [4] (setting [7]), -7%; in test [4] (setting [8]) it was 99% (active); in test [4] (at 50.0 µM), 45.4%. Also, the growth inhibition in test [5] (setting [7]) was -11%; in test [5] (setting [8]), 100% (active); in test [5] (at 50.0 µM), 57.5%; in test [6] (setting [7]) it was 12%; in test [6] (setting [8]), 99% (active); in test [6] (at 50.0 µM) it was 78.7% (active).

`C1=Nc2ccccc2/C1=C/c1ccccc1`: the growth inhibition is 10% in test [1] (setting [7]); 22% in test [1] (setting [8]); 72.9% (active) in test [1] (at 50.0 µM); -9% in test [2] (setting [7]); 20% in test [2] (setting [8]); 48.8% in test [2] (at 50.0 µM). Also, the growth inhibition in test [3] (setting [7]) was -13%; in test [3] (setting [8]) it was 19%; in test [3] (at 50.0 µM) it was 49.7%; in test [4] (setting [7]), 27%; in test [4] (setting [8]), 26%; in test [4] (at 50.0 µM) it was 40%. The growth inhibition in test [5] (setting [7]) was 9%; in test [5] (setting [8]), 38%; in test [5] (at 50.0 µM), 64.4%; in test [6] (setting [7]), 2%; in test [6] (setting [8]) it was 50%; in test [6] (at 50.0 µM) it was 52.1%.

As to `C(=C/c1ccnc2ccccc12)/c1cccs1`, the growth inhibition in test [1] (setting [7]) is -2%; in test [1] (setting [8]), 93% (active); in test [1] (at 50.0 µM), 98.2% (active); in test [2] (setting [7]), 1%; in test [2] (setting [8]), 93% (active); in test [2] (at 50.0 µM), 98.8% (active). Moreover, the growth inhibition in test [3] (setting [7]) was 2%; in test [3] (setting [8]), 91% (active); in test [3] (at 50.0 µM), 98.8% (active); in test [4] (setting [7]), 0%; in test [4] (setting [8]), 57%; in test [4] (at 50.0 µM), 98.1% (active). For the same compound, the growth inhibition was 4% in test [5] (setting [7]); 81% (active) in test [5] (setting [8]); 98.3% (active) in test [5] (at 50.0 µM); -2% in test [6] (setting [7]); 94% (active) in test [6] (setting [8]); 98.2% (active) in test [6] (at 50.0 µM).

On to `C=CC1(C)CCC2C(=CCC3C(C)(COC4OC(CO)C(O)C(O)C4O)C(O)CCC23C)C1` (stereo not given), for which the growth inhibition in test [1] (setting [7]) was -4%; in test [1] (setting [8]), 99% (active); in test [1] (at 50.0 µM), 93.2% (active); in test [2] (setting [7]), -1%; in test [2] (setting [8]), 99% (active); in test [2] (at 50.0 µM), 93.9% (active). For the same compound, the growth inhibition is -3% in test [3] (setting [7]); 43% in test [3] (setting [8]); 93.8% (active) in test [3] (at 50.0 µM); -1% in test [4] (setting [7]); 70% (active) in test [4] (setting [8]); 91.5% (active) in test [4] (at 50.0 µM). Further, the growth inhibition in test [5] (setting [7]) is 18%; in test [5] (setting [8]), 92% (active); in test [5] (at 50.0 µM), 93.6% (active); in test [6] (setting [7]) it was -3%; in test [6] (setting [8]), 99% (active); in test [6] (at 50.0 µM), 92.8% (active).

In the case of `COc1cc(C(Sc2ccccc2C(=O)O)Sc2ccccc2C(=O)O)ccc1O`, the growth inhibition in test [1] (setting [7]) was 9%; in test [1] (setting [8]) it was 91% (active); in test [1] (at 50.0 µM), 95.5% (active); in test [2] (setting [7]) it was 12%; in test [2] (setting [8]), 88% (active); in test [2] (at 50.0 µM) it was 95.6% (active). Besides, the growth inhibition in test [3] (setting [7]) is 21%; in test [3] (setting [8]) it was 94% (active); in test [3] (at 50.0 µM) it was 97.4% (active); in test [4] (setting [7]), 8%; in test [4] (setting [8]), 93% (active); in test [4] (at 50.0 µM), 81.6% (active). For the same compound, the growth inhibition in test [5] (setting [7]) is 12%; in test [5] (setting [8]), 97% (active); in test [5] (at 50.0 µM) it was 87.9% (active); in test [6] (setting [7]), 14%; in test [6] (setting [8]), 95% (active); in test [6] (at 50.0 µM), 98.5% (active).

`CN1COc2c(Cl)cc(Cl)cc2C1`: the growth inhibition in test [1] (setting [7]) was -3%; in test [1] (setting [8]), 85% (active); in test [1] (at 50.0 µM) it was 76.2% (active); in test [2] (setting [7]) it was -2%; in test [2] (setting [8]) it was 45%; in test [2] (at 50.0 µM), 57.2%. The growth inhibition in test [3] (setting [7]) was 0%; in test [3] (setting [8]), 91% (active); in test [3] (at 50.0 µM), -5.15%; in test [4] (setting [7]), -3%; in test [4] (setting [8]), 46%; in test [4] (at 50.0 µM) it was -4%. Moreover, the growth inhibition in test [5] (setting [7]) is -4%; in test [5] (setting [8]), 75% (active); in test [5] (at 50.0 µM) it was 45.5%; in test [6] (setting [7]), -1%; in test [6] (setting [8]), 86% (active); in test [6] (at 50.0 µM), 42.5%.

For the compound `O=C(N/C(=C\c1ccc(Cl)cc1)c1nc2ccccc2s1)c1ccccc1`, the growth inhibition is 34% in test [1] (setting [7]); 95% (active) in test [1] (setting [8]); 98.3% (active) in test [1] (at 50.0 µM); 32% in test [2] (setting [7]); 97% (active) in test [2] (setting [8]); 98.1% (active) in test [2] (at 50.0 µM). In addition, the growth inhibition is 54% in test [3] (setting [7]); 97% (active) in test [3] (setting [8]); 98.8% (active) in test [3] (at 50.0 µM); 15% in test [4] (setting [7]); 96% (active) in test [4] (setting [8]); 98% (active) in test [4] (at 50.0 µM). In addition, the growth inhibition in test [5] (setting [7]) was 30%; in test [5] (setting [8]), 97% (active); in test [5] (at 50.0 µM), 96.7% (active); in test [6] (setting [7]), 28%; in test [6] (setting [8]) it was 95% (active); in test [6] (at 50.0 µM), 97.8% (active).

On to `C/C(=N\NC(=S)N1CCC(C)CC1)c1ncccn1`, for which the growth inhibition is -4% in test [1] (setting [7]); 98% (active) in test [1] (setting [8]); 99.2% (active) in test [1] (at 50.0 µM); -5% in test [2] (setting [7]); 99% (active) in test [2] (setting [8]); 99.2% (active) in test [2] (at 50.0 µM). The growth inhibition is 0% in test [3] (setting [7]); 98% (active) in test [3] (setting [8]); 99.3% (active) in test [3] (at 50.0 µM); -7% in test [4] (setting [7]); 98% (active) in test [4] (setting [8]); 98.8% (active) in test [4] (at 50.0 µM). The growth inhibition in test [5] (setting [7]) was -1%; in test [5] (setting [8]), 98% (active); in test [5] (at 50.0 µM), 99.3% (active); in test [6] (setting [7]) it was -4%; in test [6] (setting [8]), 99% (active); in test [6] (at 50.0 µM) it was 98.9% (active).

`COC1OC(=O)CC1C1CC=C2C3CCC4CC(O)CCC4(C)C3CCC21C` (stereo not given): the growth inhibition was 1% in test [1] (setting [7]); 44% in test [1] (setting [8]); 83.3% (active) in test [1] (at 50.0 µM); 3% in test [2] (setting [7]); 85% (active) in test [2] (setting [8]); 74.4% (active) in test [2] (at 50.0 µM). The growth inhibition in test [3] (setting [7]) was -22%; in test [3] (setting [8]) it was 86% (active); in test [3] (at 50.0 µM), 95% (active); in test [4] (setting [7]), -8%; in test [4] (setting [8]) it was 77% (active); in test [4] (at 50.0 µM), 62.6%. For the same compound, the growth inhibition in test [5] (setting [7]) was -9%; in test [5] (setting [8]) it was 73% (active); in test [5] (at 50.0 µM), 64.8%; in test [6] (setting [7]) it was -5%; in test [6] (setting [8]), 92% (active); in test [6] (at 50.0 µM), 88.4% (active).

Regarding `CN(CCCN(CCO)CCO)C1CC(C)(C)N(O)C(C)(C)C1`, the growth inhibition in test [1] (setting [7]) is 16%; in test [1] (setting [8]), -4%; in test [1] (at 50.0 µM), -4.5%; in test [2] (setting [7]), -1%; in test [2] (setting [8]), 3%; in test [2] (at 50.0 µM), -9.7%. The growth inhibition is 7% in test [3] (setting [7]); 10% in test [3] (setting [8]); -3.5% in test [3] (at 50.0 µM); -2% in test [4] (setting [7]); 5% in test [4] (setting [8]); 14.7% in test [4] (at 50.0 µM). Besides, the growth inhibition in test [5] (setting [7]) is -3%; in test [5] (setting [8]), 2%; in test [5] (at 50.0 µM), -8.9%; in test [6] (setting [7]) it was 1%; in test [6] (setting [8]), 9%; in test [6] (at 50.0 µM), 7.2%.
